Test results reported in PubChem BioAssay.
Calls of active or inactive are those of the source. Unless noted, the rule behind the calls is not given here.

Key:
[1] = system: XIP peptide (Xip251-270) binding; assay: XIP fragment 251-270 binding compounds – biochemical, small-molecule microarray, fluorescence 635/667 nm, 0.1 µg/mL protein, primary screen (AID 1182); details: fluorescent protein binding, 635 nm, higher = more signal, called active from +8 up or from −8 down
[2] = system: XIP peptide (Xip251-270); assay: compounds binding XIP fragment 251-270 – biochemical, small-molecule microarray, fluorescence 635/667 nm, 0.5 µg/mL protein, primary screen (AID 1183); details: fluorescence 635 nm, higher = more signal
[3] = blood-stage malaria parasite viability loss – strain 3D7, DAPI fluorescence, 100 nL, primary screen (AID 1184);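 note: parasites grown inside human red blood cells in medium with human serum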; details: P. falciparum 3D7 growth, 3 d, higher = more signal
[4] = target: Homeobox protein Hox-A13 (Mus musculus) (UniProt Q62424); assay: disruptors of Hoxa13 oligonucleotide interaction – biochemical, fluorescence polarization, labeled oligonucleotide, primary screen (AID 1185); details: Hoxa13:DNA binding, 15 min, higher = more signal, called active from +8 up or from −8 down
[5] = blockers of DNA damage checkpoint Chk1 activation – imaging, HeLa, hydroxyurea, phospho-Chk1 antibody, percent positive cells, primary screen (AID 1186); details: hydroxyurea-induced phospho-Chk1 immunofluorescence imaging, higher = more signal
[6] = blockers of DNA damage checkpoint Chk1 activation – imaging, HeLa, hydroxyurea, phospho-Chk1 nuclear intensity, primary screen (AID 1187); details: hydroxyurea-induced phospho-Chk1 immunofluorescence imaging, higher = more signal

Homeobox protein Hox-A13 (Mus musculus), sequence (Q62424 whole entry, looked up): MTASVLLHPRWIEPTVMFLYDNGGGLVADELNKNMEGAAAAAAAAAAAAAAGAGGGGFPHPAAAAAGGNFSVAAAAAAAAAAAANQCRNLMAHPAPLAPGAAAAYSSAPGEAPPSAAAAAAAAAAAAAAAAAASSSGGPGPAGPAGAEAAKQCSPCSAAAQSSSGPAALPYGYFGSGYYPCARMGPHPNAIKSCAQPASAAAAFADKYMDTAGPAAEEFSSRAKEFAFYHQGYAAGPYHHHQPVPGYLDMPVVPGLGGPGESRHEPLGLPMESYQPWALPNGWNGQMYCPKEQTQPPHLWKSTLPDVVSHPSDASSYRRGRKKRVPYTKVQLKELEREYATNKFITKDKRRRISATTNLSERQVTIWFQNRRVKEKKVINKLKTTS

Structure (SMILES)	composite z-score [1]	composite z-score [2]	z-score [3]	z-score [4]	z-score [5]	z-score [6]
CC(C)N1C(=O)[C@@]2(Cc3ccccc31)c1ccccc1C(=O)N(Cc1ccccc1C(F)(F)F)[C@H]2c1ccc(CO)cc1	-0.0547 (inactive)	0.471	-0.35	-0.791 (inactive)	0.0153 (inactive)	-0.0497 (inactive)
[N-]=[N+]=NCc1ccccc1[C@H]1OC(c2ccc(OCCCO)cc2)=N[C@@]1(CCS(=O)(=O)c1ccccc1)C(=O)NCCN1CCOCC1	-0.0093 (inactive)	0.816	-2.35	-2.67 (inactive)	-0.0238 (inactive)	-0.0229 (inactive)
O=C/C=C/c1ccc(-c2ccccc2)cc1	-1.46 (inactive)	-0.548	0.886	-1.34 (inactive)	0.236 (inactive)	0.792 (inactive)
C=CC[C@]1(C(=O)NCC(O)CO)N=C(c2ccc(OCCCO)cc2)O[C@H]1c1ccccc1CN=[N+]=[N-] (stereo partly specified)	0.513 (inactive)	-0.201	-2.5	-3.62 (inactive)	-0.116 (inactive)	-0.482 (inactive)
COc1ccc([Si](C)(C)[C@@H]2[C@@H](CC(=O)N3Cc4ccccc4C[C@H]3CO)O[C@]3(C(=O)N(Cc4ccc(I)cc4)c4ccccc43)[C@H]2C)cc1	0.153 (inactive)	0.477	-2.83	-2.35 (inactive)	-0.67 (inactive)	-0.295 (inactive)
Cc1ccc(S[C@]2(C(=O)NC3CC3)CC(=O)N(C3Cc4ccccc4C3)[C@@H]2c2ccc(CO)cc2I)cc1	0.406 (inactive)	0.559	-0.396	-2.46 (inactive)	0.586 (inactive)	0.97 (inactive)
COCCCNC(=O)[C@]1(Cc2ccccc2N=[N+]=[N-])N=C(c2ccc(OCCCO)cc2)O[C@@H]1c1ccccc1	1.22 (inactive)	0.77	-2.17	-2.62 (inactive)	-0.129 (inactive)	0.0037 (inactive)
C=CCNC(=O)[C@H]1[C@@H]2C(=O)O[C@@H](c3ccccc3)[C@@H](c3ccccc3)N2[C@@H](c2ccc(O)cc2)[C@]12C(=O)Nc1ccccc12	-0.067 (inactive)	0.821	0.478	-3.97 (inactive)	0.0866 (inactive)	0.432 (inactive)
CCCCCCc1nc(Cc2cc(OC)c(OC)c(OC)c2)c(C)c2c1[Si](C(C)C)(C(C)C)OC2	-0.814 (inactive)	0.0092	-2.76	-1.45 (inactive)	-0.817 (inactive)	-0.386 (inactive)
[N-]=[N+]=NCc1ccccc1C[C@@]1(C(=O)NCCN2CCOCC2)N=C(c2ccc(OCCCO)cc2)O[C@@H]1c1ccccc1	0.682 (inactive)	0.629	-2.11	-4.43 (inactive)	0.174 (inactive)	0.47 (inactive)
O=C(c1ccccc1)N1Cc2ccccc2C[C@@]2(N=C(c3ccc(OCCCO)cc3)O[C@H]2c2ccccc2)C1=O	0.742 (inactive)	0.814	-1.92	-2.43 (inactive)	-0.0769 (inactive)	0.098 (inactive)
CO[C@H]1O[C@H](CO)[C@@H](OC(=O)CCc2ccccc2)[C@@H]2OC(=O)[C@@H](Cc3ccc4ccccc4c3)C/C=C/C[C@H](Cc3ccc4ccccc4c3)C(=O)O[C@@H]12	0.204 (inactive)	0.448	-2.13	-4.15 (inactive)	-0.267 (inactive)	-0.343 (inactive)
COc1cc(Cc2cc3c(c(-c4ccccc4)n2)[Si](C(C)C)(C(C)C)OC3)cc(OC)c1OC	-0.166 (inactive)	-1.01	-0.822	-0.497 (inactive)	-0.628 (inactive)	-0.317 (inactive)
COCCOC(=O)N1C(=O)[C@@]2(c3cc(C#CCC(C(=O)OC)C(=O)OC)ccc31)[C@H](C(=O)N1CCc3cc(OC)c(OC)cc3C1)[C@H]1C(=O)O[C@H](c3ccccc3)[C@H](c3ccccc3)N1[C@@H]2c1ccccc1OCCO	0.629 (inactive)	0.733	-2.12	0.96 (inactive)	-0.182 (inactive)	-0.252 (inactive)
C=C(C(=O)CC[C@@H](OC(=O)c1cccnc1)c1cccc(OCCO)c1)C(C)C	-0.0726 (inactive)	0.61	-2.56	-3.51 (inactive)	-0.361 (inactive)	0.519 (inactive)
C=CCN1C(=O)[C@]2(O[C@H](CCO)[C@@H]([Si](C)(C)c3ccc(OC)cc3)[C@@H]2C)c2cc(N3C(=O)c4ccccc4Oc4ccccc43)ccc21	0.297 (inactive)	0.671	-2.42	-4.93 (inactive)	-1.05 (inactive)	-1.5 (inactive)
COc1ccc(C(=O)Nc2ccc(CN3C(=O)[C@@]4(O[C@@H](CC(=O)N(CCO)Cc5ccccc5)[C@H]([Si](C)(C)c5ccc(OC)cc5)[C@H]4C)c4ccccc43)cc2)cc1	1.96 (inactive)	0.622	-0.992	-1.31 (inactive)	-0.543 (inactive)	-0.262 (inactive)
CCCCN1CC=CC23O[C@@H]4C=CCCOC(=O)C4[C@H]2C(=O)N(CCO)[C@@H]3C1=O (stereo partly specified)	0.61 (inactive)	0.485	0.211	-4.53 (inactive)	-0.307 (inactive)	-0.815 (inactive)
COC(=O)C(CC#Cc1ccc2c(c1)[C@]1(C(=O)N2)[C@H](c2ccccc2OCCO)N2[C@H](c3ccccc3)[C@H](c3ccccc3)OC(=O)[C@H]2[C@@H]1C(=O)N1CCN(c2ncccn2)CC1)C(=O)OC	-0.0996 (inactive)	0.539	-2.27	-1.41 (inactive)	0.0162 (inactive)	-0.581 (inactive)
COc1ccc(C(=O)Nc2ccc(CN3C(=O)[C@]4(O[C@H](CC(=O)N(CCO)Cc5ccccc5)[C@@H]([Si](C)(C)c5ccc(OC)cc5)[C@@H]4C)c4ccccc43)cc2)cc1	0.321 (inactive)	0.703	-2	-1.96 (inactive)	0.274 (inactive)	0.337 (inactive)
C=CCC(OC(C)=O)[C@@H]1[C@@H](N(Cc2ccc(-c3ccccc3)cc2)C(=O)Cc2ccc(OC)cc2)c2cc(OCCCO)ccc2N1C(=O)Cc1ccc(OC)cc1 (stereo partly specified)	0.497 (inactive)	-0.243	-1.97	-2.75 (inactive)	0.684 (inactive)	0.763 (inactive)
